Results reported in the supplement of paper PMC6555819.

Columns and labels:
Experiment in all cases: PBM binding z-score (relative to random genomic background probes); higher = stronger binding; sequences stand for … in GC…GCGATTGACAGCGTAGAATGAAGG
[1] = system: FXR:RXRa (NR concentration 270 nM, RXRa partner concentration 90 nM)
In short: (§1)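 Regression normalization was applied to scanned fluorescence from custom Agilent 4×180K protein-binding microarrays. Before scanning, arrays were incubated 1 h with ligand-free nuclear receptor dimers, and binding was detected with antibodies against each partner (one per run). Binding z-scores use the random background probes as reference.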

[2] = system: LXRa:RXRa (NR concentration 270 nM, RXRa partner concentration 90 nM)
In short: as §1

[3] = system: LXRa homodimer (NR concentration 270 nM)
In short: as §1

[4] = system: LXRb:RXRa (NR concentration 270 nM, RXRa partner concentration 90 nM)
In short: as §1

[5] = system: LXRb homodimer (NR concentration 270 nM)
In short: as §1

[6] = system: PPARa:RXRa (NR concentration 270 nM, RXRa partner concentration 90 nM)
In short: as §1

[7] = system: PPARg:RXRa (NR concentration 180 nM, RXRa partner concentration 90 nM)
In short: as §1

[8] = system: PPARg:RXRa 270nM:90nM, anti-RXR (NR concentration 270 nM, RXRa partner concentration 90 nM)
In short: as §1

[9] = system: PPARg:RXRa 30nM:10nM, anti-RXR (NR concentration 30 nM, RXRa partner concentration 10 nM)
In short: as §1

[10] = system: PPARg:RXRa 90nM:30nM, anti-RXR (NR concentration 90 nM, RXRa partner concentration 30 nM)
In short: as §1

[11] = system: PPARg:RXRa DBDmut IVT, anti-RXR (DBD mutation: RXRa K156A/R161A, NR concentration 270 nM, RXRa partner concentration 90 nM)
In short: as §1

[12] = system: PPARg:RXRa IVT, anti-PPARg (NR concentration 270 nM, RXRa partner concentration 90 nM)
In short: as §1

[13] = system: PPARg DBDmut:RXRa IVT, anti-PPARg (DBD mutation: PPARg1 K132A/R137A, NR concentration 270 nM, RXRa partner concentration 90 nM)
In short: as §1

[14] = system: PPARg DBDmut IVT, anti-PPARg (DBD mutation: PPARg1 K132A/R137A, NR concentration 270 nM)
In short: as §1

[15] = system: PPARg homodimer (NR concentration 180 nM)
In short: as §1

[16] = system: PXR:RXRa (NR concentration 270 nM, RXRa partner concentration 90 nM)
In short: as §1

[17] = system: PXR homodimer (NR concentration 270 nM)
In short: as §1

[18] = system: RARa:RXR (NR concentration 270 nM, RXRa partner concentration 90 nM)
In short: as §1

[19] = system: RARa homodimer (NR concentration 270 nM)
In short: as §1

[20] = system: RARb:RXRa (NR concentration 270 nM, RXRa partner concentration 90 nM)
In short: as §1

Sequence | PBM binding z-score [1] | PBM binding z-score [2] | PBM binding z-score [3] | PBM binding z-score [4] | PBM binding z-score [5] | PBM binding z-score [6] | PBM binding z-score [7] | PBM binding z-score [8] | PBM binding z-score [9] | PBM binding z-score [10] | PBM binding z-score [11] | PBM binding z-score [12] | PBM binding z-score [13] | PBM binding z-score [14] | PBM binding z-score [15] | PBM binding z-score [16] | PBM binding z-score [17] | PBM binding z-score [18] | PBM binding z-score [19] | PBM binding z-score [20]
TCTTGTAGATCAACAGGAGATTAAGAAAGATCGA | -0.494 | -0.198 | -0.713 | -0.321 | -0.695 | 0.133 | 0.237 | 0.964 | 2.14 | 1.68 | 1.37 | 0.548 | 1.52 | 0.865 | -0.322 | -0.306 | -0.21 | -0.526 | -0.298 | -0.393
GCTGGCAGGCCATTTGGGTCACTCAATGACGGGC | 0.108 | 0.0335 | -0.419 | -0.156 | -0.843 | 1.3 | 0.526 | 0.786 | -0.361 | 0.136 | 0.621 | 1.63 | -1.06 | -1.22 | -0.317 | 0.654 | 0.117 | 0.679 | -0.882 | 1.63
GCGACTGGGGAAAAGCAGGTTACCATAAGGTTGG | -0.282 | -0.412 | -0.496 | 0.0547 | -1.04 | 0.442 | 0.406 | 0.154 | -0.554 | 0.0241 | 0.483 | 0.632 | -0.499 | -1.11 | 0.255 | -0.0375 | -0.35 | 0.407 | -0.675 | -0.16
TTACCAAGGTGAAGGTCGTTGATCCCTCTGTAGA | 2.37 | 2.03 | -0.222 | 1.45 | -0.739 | 2.55 | 3.15 | 3.94 | 2.09 | 3.67 | 1.59 | 3.45 | 1.02 | -0.236 | 0.792 | 1.48 | 0.114 | 1.76 | -0.599 | 2.28
ATACCAAGGTGAGCGTGAGGTCGTTGATACTAAC | 1.64 | 1.3 | 0.0516 | 1.31 | -0.401 | 2.05 | 1.03 | 0.903 | 0.0304 | 0.391 | 1.54 | 2.2 | 0.262 | -0.46 | 0.827 | 3.26 | 0.571 | 2.34 | 0.154 | 1.97
GCTATTAGTTGACAGGGCAACCGAATGATTCTCG | -0.301 | -0.298 | -0.0236 | -0.0105 | -0.293 | 0.0349 | 0.532 | 0.626 | -0.199 | 0.442 | 0.297 | 0.029 | 0.0418 | 0.353 | 0.467 | -0.171 | 0.105 | -0.228 | 0.00268 | 0.489
TCGAGTAGGTTATCAATGGGGCATTCAGCTTTCT | 0.264 | 1.14 | -0.501 | 1.05 | -0.428 | 0.979 | -0.105 | 0.76 | 1.03 | 0.852 | 3.08 | 1.84 | -0.103 | -0.254 | -0.00524 | 0.223 | -0.333 | 0.202 | -0.0483 | 0.739
AGAATGAGGTTACCTAAGATCAGGGAAACGCTTG | 1.57 | 6.42 | -0.328 | 3.4 | -0.272 | 3.36 | 2.39 | 2.16 | 0.68 | 1.55 | 2.92 | 2.93 | 1.22 | 0.151 | 1.06 | 1.67 | 0.241 | 2.62 | -0.231 | 1.95
TAGCCTAGGTCATTGGGCCATTATAGTACGCATC | 4.57 | 3.93 | 1.08 | 2.84 | 0.197 | 4.22 | 4.13 | 3.99 | 1.45 | 3.32 | 3.37 | 4.19 | 0.472 | 0.314 | 2.65 | 1.86 | -0.263 | 2.7 | -0.217 | 3.56
CGAACTAGGTCAGAACAGGACAGAGAAGGATGAT | 1.6 | 0.878 | 0.159 | 0.278 | -0.292 | 2.94 | 5.04 | 4.26 | 1.71 | 3.03 | 7.13 | 7.18 | 1.45 | 0.658 | 0.782 | 0.74 | 0.047 | 0.515 | 0.919 | 2.88
CCTCGGAGGACAGTAGGTCAGAGCTGTCCGCTTT | 0.394 | 0.75 | -0.0267 | -0.0579 | -0.769 | 1.64 | 0.253 | 1.47 | -0.726 | 0.521 | 2.48 | 3.2 | -0.95 | -1.78 | 0.409 | 0.0704 | -0.598 | 0.582 | 0.337 | 1.97
AGAATGAGGTTATTAAGATCAGGGCATTGCGGTC | 1.9 | 1.95 | 0.705 | 1.39 | -0.0987 | 2.66 | 1.67 | 2.33 | 1 | 1.39 | 3.64 | 2.96 | 0.978 | -0.0431 | 1.27 | 1.83 | 1.83 | 1.79 | 0.408 | 1.75
TTTCGGAGGACACGAAAGGTCAGAGCTCGACATC | 3.67 | 4.36 | 4.05 | 3.47 | 0.13 | 3.77 | 1.9 | 2.77 | 0.718 | 1.71 | 0.372 | 2.08 | -0.0451 | 0.278 | 4.65 | 4.29 | 0.968 | 4.44 | 1.88 | 4.32
TCAGACAGGTGGAGGTAACTCAGGTACGCAGTCG | 0.494 | 1.77 | -0.167 | 0.998 | 0.354 | 0.55 | 0.357 | 1.4 | 3.1 | 2.3 | 1.72 | -0.0459 | 0.459 | -0.319 | 0.082 | 0.506 | 0.154 | 0.233 | 0.265 | 0.399
CTACCAAGGTGAACAAGGTCGATGATTACTATTC | 0.946 | 0.835 | 0.167 | 1.18 | -0.531 | 2.13 | 1.2 | 0.941 | 0.12 | 0.353 | 2.72 | 2.64 | 0.547 | 0.654 | 0.419 | 1.43 | 0.443 | 1.63 | 0.548 | 1.95
GCTAGCACGCCATTTGGGTCACTCAATGACGGGC | -0.103 | -0.15 | -0.585 | -0.179 | -1.07 | 1.13 | 0.747 | 0.379 | -0.294 | 0.152 | 0.446 | 1.27 | -1.77 | -1.29 | -0.0391 | 0.0907 | -0.533 | 0.592 | -0.962 | 0.997
CAAACTAAGTCACCGGAAGGTCAAAGTCCGCATG | 3.59 | 3.86 | 3.92 | 3.75 | 1.12 | 4.07 | 2.05 | 2.78 | 0.812 | 2.18 | 2.44 | 2.88 | 0.787 | 1.14 | 2.8 | 3.98 | 1.63 | 4.43 | 1.48 | 3.46
CAAGCTAGGTCACCGGAAGGTCAAAGTCCGCATG | 6.4 | 6.14 | 4.88 | 5.32 | 0.898 | 5.38 | 5.86 | 5.76 | 2.96 | 4.67 | 4.7 | 5.3 | 0.445 | 0.749 | 9.68 | 6.22 | 2.44 | 7.91 | 3.45 | 5.53
